From PubChem BioAssay
Inconclusive results are not listed. Activity calls are given as the source filed them.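 How the source made its calls, unless noted: active means viability at or below 10% of carrier control in both of two separate runs; inconclusive means viability at or below 10% in only one of the two runs; inactive means the rest.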

What was measured:
[1] = reducers of endogenous Her2 protein level, primary screen, SKBR3 breast tumor cells, AlphaScreen, ATP viability (AID 461;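 active means Her2 level under about 52% in both replicate screens, with viability over 70% of control, limit read from the data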;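 on Her2 level: lower value means less Her2 protein in the cells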;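 on viability: percent of carrier control wells set as 100% viability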); conditions: 18-24 h, measured here: SKBR3 viability, ATP luminescence, at 10 µM
[2] = biological target: Receptor tyrosine-protein kinase erbB-2 (Homo sapiens) (UniProt P04626); assay: as above; conditions: 18-24 h, at 10 µM, stronger effect = lower value
Sequence of Receptor tyrosine-protein kinase erbB-2 (Homo sapiens) (P04626 whole entry, looked up): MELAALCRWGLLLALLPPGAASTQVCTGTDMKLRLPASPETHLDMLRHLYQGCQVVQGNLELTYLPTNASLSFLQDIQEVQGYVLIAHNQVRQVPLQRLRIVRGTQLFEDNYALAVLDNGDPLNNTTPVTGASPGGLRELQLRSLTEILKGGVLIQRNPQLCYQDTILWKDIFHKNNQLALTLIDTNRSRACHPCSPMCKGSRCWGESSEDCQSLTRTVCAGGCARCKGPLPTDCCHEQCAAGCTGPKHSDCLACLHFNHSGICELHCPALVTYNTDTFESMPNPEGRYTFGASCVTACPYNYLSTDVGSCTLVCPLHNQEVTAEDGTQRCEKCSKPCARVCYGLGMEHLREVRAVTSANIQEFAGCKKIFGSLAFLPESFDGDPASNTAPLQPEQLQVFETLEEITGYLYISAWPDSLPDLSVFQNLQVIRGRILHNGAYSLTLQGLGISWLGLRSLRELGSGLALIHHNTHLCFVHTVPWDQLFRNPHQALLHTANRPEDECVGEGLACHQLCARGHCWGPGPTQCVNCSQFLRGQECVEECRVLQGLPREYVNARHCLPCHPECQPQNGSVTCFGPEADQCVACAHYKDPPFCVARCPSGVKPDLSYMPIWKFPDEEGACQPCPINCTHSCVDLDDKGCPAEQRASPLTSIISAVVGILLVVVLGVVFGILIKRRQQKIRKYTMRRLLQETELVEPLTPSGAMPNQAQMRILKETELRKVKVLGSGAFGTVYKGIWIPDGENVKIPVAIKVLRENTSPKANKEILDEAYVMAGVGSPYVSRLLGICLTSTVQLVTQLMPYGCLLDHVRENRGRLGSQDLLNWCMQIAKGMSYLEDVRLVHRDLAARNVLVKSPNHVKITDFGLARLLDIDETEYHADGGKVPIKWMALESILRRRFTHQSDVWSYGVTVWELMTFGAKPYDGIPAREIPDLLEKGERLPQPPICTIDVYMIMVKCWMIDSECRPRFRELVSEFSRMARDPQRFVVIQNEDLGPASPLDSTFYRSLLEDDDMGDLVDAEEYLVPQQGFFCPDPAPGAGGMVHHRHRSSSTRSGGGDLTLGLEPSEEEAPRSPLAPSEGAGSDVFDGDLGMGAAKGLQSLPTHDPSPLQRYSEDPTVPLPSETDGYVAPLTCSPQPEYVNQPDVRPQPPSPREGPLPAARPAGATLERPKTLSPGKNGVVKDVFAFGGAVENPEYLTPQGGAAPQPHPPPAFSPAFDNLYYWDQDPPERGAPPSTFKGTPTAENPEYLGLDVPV

[3] = SK-BR-3 cell growth inhibitors, pilot screen, 24 h, human (AID 572); conditions: SK-BR-3 viability, CellTiter-Glo luminescence, at 10 µM, stronger effect = lower value;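 further: compound exposure lasted between 18 and 24 h rather than exactly 24 h; 100% = carrier-treated control wells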
[4] = HUVEC growth inhibition – cell-based, human, primary screen (AID 575;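 active means viability at or below 30% in both replicate assays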;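 further: 100% = median of untreated cell wells with 0.1% DMSO on each plate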); conditions: HUVEC proliferation, CellTiter-Glo luminescence, 72 h; at 10 µM; stronger effect = lower value
[5] = growth inhibitors of H69AR lung tumor, primary screen, human, duplicate replicates (AID 580;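 active means viability at or under a set limit in both replicates, limit being median viability minus 3 SD, cut at about 48% in these data, passing the limit was not always enough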;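 further: 100% = mean luminescence of untreated wells and 0% = no signal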); conditions: H69AR lung tumor cells viability, ATP luminescence, 72 h; at 10 µM; stronger effect = lower value
[6] = reversal of MRP1-mediated doxorubicin resistance, pilot screen, H69AR cells, doxorubicin co-treatment (AID 601;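 active means viability loss from added drug above about 55%, and viability with drug at most 40%, in both replicates, limit read from the data, passing the limit was not always enough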); conditions: CellTiter-Glo, 72 h, at 10 µM; for differential viability (reversal): stronger effect = higher value
[7] = viability gain of MRP-1-high H69AR cells under doxorubicin, pilot screen, MRP-1 activator project, CellTiter-Glo, duplicate (AID 807;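 active means viability increase at or above a cutoff of the median across tested compounds plus 3 SD, cut at about 8.5% in these data, passing the limit was not always enough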;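 further: compound pretreatment 18-22 h then 72 h combined with doxorubicin; 0% = doxorubicin alone and 100% = vehicle without doxorubicin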); conditions: H69AR viability with doxorubicin, CellTiter-Glo luminescence; at 10 µM; stronger effect = higher value
[8] = growth suppression of beta-catenin knockout HCT116, pilot screen, human colon tumor cells (AID 823;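 active means cell viability at or below a set limit in both duplicate runs, the limit being the all-compound median minus 4 SD, cut at about 23% in these data, passing the limit was not always enough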;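 further: 0% = wells killed by 20 µM Hyamine and 100% = untreated DMSO cell wells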); conditions: CellTiter-Glo, 60 h, at 10 µM, stronger effect = lower value
[9] = growth suppression of PTEN-deleted HCT116, pilot screen, cell-based, HCT116 clonal line, CellTiter-Glo (AID 824;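 active means viability at or below 27.92% in each of two runs, the all-compound median minus 4 SD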;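 further: 0% = 20 µM Hyamine control and 100% = vehicle cell control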); conditions: 60 h, at 10 µM, stronger effect = lower value
[10] = inhibitors of the yeast RAM network, pilot screen, dse1pr::URA3 reporter, 5-FOA selection (AID 869;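 active means inhibition over a set limit, the all-compound mean plus 3 SD, in both replicate runs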;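 further: 0% = DMSO wells with no growth and 100% = 10 µM 1-NA-PP1 with full growth; RAM network block rescues cells from 5-FOA so hits raise OD615 growth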); conditions: S. cerevisiae dse1pr::URA3 5-FOA growth, OD615, 2 d; at 10 µM; stronger effect = higher value; strain carries analog-sensitive mutant Cbk1 kinase
[11] = RAM signaling pathway blockade in yeast – S. cerevisiae, Pdr1DBD-CYC8 efflux-inhibited sensitized strain, primary screen (AID 1298;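 active means RAM network inhibition above 8.4% in each of two replicates, 3 SD over the compound average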;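 further: 0% = DMSO untreated cells without growth and 100% = 10 µM 1-NA-PP1 full growth; higher means more yeast growth rescued from 5-FOA killing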); conditions: S. cerevisiae cbk1-as DSE1-URA3 strain, 5-FOA growth OD615, 2 d; at 50 µM; stronger effect = higher value
[12] = H69AR cells + 2 uM doxorubicin, measured here: viability with 2 uM doxorubicin, stronger effect = lower value
[13] = H69AR cells, compound alone cytotoxicity

For `O=C(O)c1cc(=O)c2c(OCC(O)COc3cccc4oc(C(=O)O)cc(=O)c34)cccc2o1`, the viability [1] was 102%, the Her2 level [2] was 102% (inactive) and the viability [3] was 102% (inactive). For the same compound, the viability [4] was 121% (inactive), the viability [5] was 106% (inactive) and the differential viability (reversal) ([6]; H69AR cells + 2 uM doxorubicin) was 14.7% (inactive). The viability [6, 12] was 91.5% and the viability [6, 13] was 106%.

With `c1cn2cc(-c3ccc4c(c3)OCO4)nc2s1` the viability increase [7] was 1.35% (inactive), the viability [8] was 99.7% (inactive) and the viability [9] was 90.7% (inactive). For the same compound, the inhibition [10] was 1.96% (inactive) and the RAM network inhibition [11] was 0.64% (inactive).

With `COc1ccccc1N1CCN(C(CNC(=O)c2ccco2)c2cccnc2)CC1` (centres undefined) the viability increase [7] was -2.37% (inactive), the viability [8] was 85% (inactive) and the viability [9] was 77% (inactive). The inhibition [10] was 2.23% (inactive) and the RAM network inhibition [11] was -0.32% (inactive).

In the case of `O=C(c1cc(-c2ccccc2O)on1)N1CCc2ccccc2C1`, the viability increase [7] is reported as -0.83% (inactive), the viability [8] is reported as 97.9% (inactive) and the viability [9] is reported as 90.5% (inactive). The inhibition [10] was 0.485% (inactive) and the RAM network inhibition [11] was 7.78% (inactive).

For `CCCOc1ccc(C(=O)Nc2cc(-c3nn4c(C)nnc4s3)ccc2C)cc1`, the viability increase [7] was -3.69% (inactive), the viability [8] was 101% (inactive) and the viability [9] was 92.9% (inactive). For the same compound, the inhibition [10] was 1.7% (inactive) and the RAM network inhibition [11] was 3.75% (inactive).

In the case of `CN1Cc2c(N)cccc2C(c2ccccc2)C1` (centres undefined), the viability [1] is reported as 81%, the Her2 level [2] is reported as 102% (inactive) and the viability [3] is reported as 81% (inactive). For the same compound, the viability [4] was 106% (inactive), the viability [5] was 102% (inactive) and the differential viability (reversal) ([6]; H69AR cells + 2 uM doxorubicin) was 5.5% (inactive). The viability [6, 12] was 96.5% and the viability [6, 13] was 102%.

With `CC(C)(S)[C@@H](N)C(=O)O` the viability [1] was 102%, the Her2 level [2] was 93% (inactive) and the viability [3] was 102% (inactive). For the same compound, the viability [4] was 106% (inactive), the viability [5] was 110% (inactive) and the differential viability (reversal) ([6]; H69AR cells + 2 uM doxorubicin) was 15.4% (inactive). It also gave a viability [6, 12] of 94.3% and a viability [6, 13] of 110%.

In the case of `CN(C)CCOC(c1ccccc1)c1ccccc1` (tested in a mixture with another compound), the viability [1] is reported as 93.5%, the Her2 level [2] is reported as 106% (inactive) and the viability [3] is reported as 93.5% (inactive). The viability [4] was 98.9% (inactive), the viability [5] was 103% (inactive) and the differential viability (reversal) ([6]; H69AR cells + 2 uM doxorubicin) was 19.3% (inactive). It also gave a viability [6, 12] of 83.7% and a viability [6, 13] of 103%.

In the case of `O=C(O)Cc1cc(I)c(Oc2ccc(O)c(I)c2)c(I)c1`, the viability [1] is reported as 89%, the Her2 level [2] is reported as 106% (inactive) and the viability [3] is reported as 89% (inactive). The viability [4] was 76% (inactive), the viability [5] was 96.3% (inactive) and the differential viability (reversal) ([6]; H69AR cells + 2 uM doxorubicin) was -4.12% (inactive). The viability [6, 12] was 100% and the viability [6, 13] was 96.3%.

With `C[C@]12CC[C@@H]3c4ccc(OS(=O)(=O)O)cc4CC[C@H]3[C@@H]1CCC2=O` the viability [1] was 87%, the Her2 level [2] was 108% (inactive) and the viability [3] was 87% (inactive). For the same compound, the viability [4] was 99.6% (inactive).
